Records with an inconclusive call do not appear. A number with no mark means an inactive call. Calls follow the shape of the dose curve; as a rule, active = well fitted cell-killing curve with a large enough effect; inconclusive = small, poorly fitted or top-dose-only effect; inactive = no such curve, though single readings can be large or run the other way.

The values that follow come from PubChem BioAssay (NCATS).

The assay is described as follows: qHTS of pediatric cancer cell lines to identify multiple opportunities for drug repurposing: Primary screen for Rh41 cells (AID 1347108).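 Also: luminescence drop marks cytotoxic hits; nearly all actives have a fitted effect of over 70% in size.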 Particulars: Rh41 rhabdomyosarcoma viability, CellTiter-Glo luminescence, 48 h; series mostly up to 46 µM; activity change, negative = cytotoxic: at the top concentration. In outline:
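Luminescence from CellTiter-Glo served as readout of metabolically active cells after 48 h compound exposure. Titrations: MIPE 11-point, from 0.78 nM; NPC 8-point, from 0.59 nM (final). Concentration-response curves came straight from the primary screen.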
In general terms: Quantitative high-throughput screening tests each substance at several concentrations.
In the case of `NS(=O)(=O)c1cc(-c2nn[nH]n2)c(NCc2cccs2)cc1Cl`, the “activity change, negative = cytotoxic” value is 23.7%.

`CN1C(C)(C)CCCC1(C)C`: the “activity change, negative = cytotoxic” value was 11.4%.

Take `Cc1cc(=O)[nH]c(=S)[nH]1`: the “activity change, negative = cytotoxic” value was 25%.

As for `NCc1ccc(S(N)(=O)=O)cc1`, the “activity change, negative = cytotoxic” value is 9.94%.

For `Cc1c(C(=O)NCCO)[n+](=O)c2ccccc2n1[O-]`, the “activity change, negative = cytotoxic” value is 15.9%.

In the case of `OCCN1C[C@H](O)[C@@H](O)[C@H](O)[C@H]1CO`, the “activity change, negative = cytotoxic” value is 40.4%.

Consider `CC(=O)OCC(COC(C)=O)OC(C)=O`, for which the “activity change, negative = cytotoxic” value was 24.8%.

Turning to `COc1ccc(O)cc1`, the “activity change, negative = cytotoxic” value is 4.32%.

In the case of `O=C(CN1CCNCC1)NC1CCCCC1`, the “activity change, negative = cytotoxic” value is 7.33%.

For the compound `Cc1cccc(C(=O)O)c1O`, the “activity change, negative = cytotoxic” value is 7.35%.

With `CC(=O)NS(=O)(=O)c1ccc(N)cc1`, the “activity change, negative = cytotoxic” value is 18.2%.

For `CC(C)CCCC(C)CCCC(C)CCCCC(C)CCCC(C)CCCC(C)C` (stereo not drawn), the “activity change, negative = cytotoxic” value was 31.3%.

Regarding `OCc1ccc(Cl)cc1Cl`, the “activity change, negative = cytotoxic” value is 9.94%.

Regarding `CC1(C)S[C@@H]2[C@H](N=CN3CCCCCC3)C(=O)N2[C@H]1C(=O)O`, the “activity change, negative = cytotoxic” value was 14.3%.

For the compound `O=C(Cn1ccnc1[N+](=O)[O-])NCCO`, the “activity change, negative = cytotoxic” value is 25.4%.

Take `COc1ccc(Cc2cnc(N)nc2N)cc1OC`: the “activity change, negative = cytotoxic” value was 30.7%.

With `CN/C(=C\[N+](=O)[O-])NCCSCc1csc(CN(C)C)n1`, the “activity change, negative = cytotoxic” value is 25.6%.

As to `NC(=O)CC[C@@H](N)C(=O)O`, the “activity change, negative = cytotoxic” value was 13.2%.

For `C[C@]1(Cn2ccnn2)[C@H](C(=O)O)N2C(=O)C[C@H]2S1(=O)=O`, the “activity change, negative = cytotoxic” value was 24.7%.

Turning to `CCOc1ccccc1O[C@H](c1ccccc1)[C@H]1CNCCO1`, the “activity change, negative = cytotoxic” value is 22.2%.

As to `CC[C@H](C)[C@H](N)C(=O)O`, the “activity change, negative = cytotoxic” value was 23%.

Regarding `Cc1[nH]c(C)c(Cl)c(=O)c1Cl`, the “activity change, negative = cytotoxic” value is 10.6% [at 16.1 µM].

As to `Nc1ncnc(Nc2ccccc2)n1`, the “activity change, negative = cytotoxic” value is 3.5%.

For `O=C(OOC(=O)c1ccccc1)c1ccccc1`, the “activity change, negative = cytotoxic” value was 22.7%.

For `Nc1ccncc1N`, the “activity change, negative = cytotoxic” value is 3.55%.

With `CCCCCCCC(=O)OCC(COC(=O)CCCCCCC)OC(=O)CCCCCCC`, the “activity change, negative = cytotoxic” value was 20.5%.

For the compound `CCN(CC)CC1CCCCN1CC(=O)N1c2ccccc2C(=O)Nc2cccnc21` (stereo not drawn), the “activity change, negative = cytotoxic” value was 16.6%.

Consider `CCCCCCCCCCCCCCCCC(C(=O)O)C(O)(CC(=O)O)C(=O)O` (stereo not drawn), for which the “activity change, negative = cytotoxic” value was 25.4%.

Consider `CCCCC1(COC(=O)CCC(=O)O)C(=O)N(c2ccccc2)N(c2ccccc2)C1=O`, for which the “activity change, negative = cytotoxic” value was 27.1%.

With `CC1(c2ccccc2)OC(C(=O)O)=CC1=O` (stereo not drawn), the “activity change, negative = cytotoxic” value was 24.4%.

Take `CC(C)(C)NCC(O)COc1cccc2c1CCC(=O)N2` (stereo not drawn): the “activity change, negative = cytotoxic” value was 17.3%.

Regarding `C=CCOc1ccccc1OCC(O)CNC(C)C` (stereo not drawn), the “activity change, negative = cytotoxic” value was 19%.

Take `NC(=O)CCCCC1CCSS1` (stereo not drawn): the “activity change, negative = cytotoxic” value was 20.6%.

For `NCC1CCC(C(=O)Oc2ccc(CCC(=O)O)cc2)CC1` (stereo not drawn), the “activity change, negative = cytotoxic” value is 18.6%.

On to `O[C@@H]1CO[C@H]2[C@@H]1OC[C@@H]2O`, for which the “activity change, negative = cytotoxic” value was 12.3%.

Consider `Cc1cc(NC(=O)C2=C(O)c3ccccc3S(=O)(=O)N2C)no1`, for which the “activity change, negative = cytotoxic” value is 4.77%.

On to `COc1cc(O)cc(O)c1`, for which the “activity change, negative = cytotoxic” value is 20.1%.

Turning to `CC(=O)Nc1ccccc1`, the “activity change, negative = cytotoxic” value was 13.2%.
